# BioA inh – inhibitors of Mycobacterium tuberculosis BioA enzyme. purified M. tuberculosis BioA enzyme, plate reader. inhibition, % at 9.99 µM. 360,000 tested, 0.096% active; in the data active means inhibition above about 40%
# Yp Topo-I inh – Y. pestis Topo-I inhibition via cleavage products | Y. pestis Topo-I cleavage product accumulation, plate reader | activity, % at 10 µM | 360,000 tested, 0.064% active; in the data active means activity above about 50%, passing the limit was not always enough
# TcdB GH inh – blocks C. difficile toxin B glycohydrolase activity | P18177 | AID 652162 | 350,000 tested, 0.24% active | inhibition, % at 9.99 µM | TcdB glycohydrolase enzymatic assay, plate reader; in the data active means inhibition above about 10%
# The depositor's hits bear a star; x = no result shown; ! = not active in a repeat. A selection: hits, their analogues and other compounds. The true share with any hit is near 0.32%.
SMILES,BioA inh,Yp Topo-I inh,TcdB GH inh
COc1ccc(S(=O)(=O)N[C@@H]2CC[C@@H](CC(=O)N3CCC(Cc4ccccc4)CC3)O[C@H]2CO)cc1,2,x,0
Cc1ccc(C)c(CSc2nnc([C@@H](N)C(C)C)o2)c1,2,90*,x
Cc1n[nH]c(C)c1N1C(=O)c2cccc3c(Br)ccc(c23)C1=O,1,-3,x
COc1cc(/C=C/C(=O)OCC(=O)NC(=O)NC(C)C)ccc1O,0,9,12*
CC(C)CC(=O)N1CCN(Cc2ccc(Cl)cc2)CC1,3,8,1
Cc1cnc([N+](=O)[O-])n1CCOC(=O)NC(=O)c1ccccc1,x,4,0
CC(C)NC(=O)N[C@H]1CC[C@H](CCNC(=O)C2CCOCC2)O[C@H]1CO,1,x,1
Cc1ccc(S(=O)(=O)Nc2ccc3c(c2)CC(=O)N([C@@H](C)CO)C[C@@H](C)[C@H](CN(C)Cc2ccccc2)O3)cc1,5,x,-1
Cn1ncc(Br)c1C(=O)N/N=C/c1cccc(OC2CSC2)c1,x,20,31*
CCCC(=O)Nc1ccc2c(c1)C(=O)N(C)[C@H]1CC[C@H](CC(=O)NCCOC)O[C@@H]1CO2,-2,x,x
CN1C=CC(=CC=C2C=CC(=O)C=C2)C=C1,-1,-4,27*
Cc1ccc(CSC2=Nc3ccccc3C3=NC(=O)CN23)cc1,x,157*,1
Cc1ccnc(N2C(=O)c3ccccc3C2=O)c1,2,6,15*
O=[N+]([O-])c1ccc(/C=C/c2ccc3ccccc3n2)cc1,-1,0,10*
C[C@@H](NC(=O)C[C@H]1C=C[C@H](NC(=O)C2CC2)[C@@H](CO)O1)c1ccccc1,-3,x,0
CC(C)NC(=O)N(C)C[C@H]1Oc2ccc(NS(=O)(=O)c3ccccc3)cc2CC(=O)N([C@@H](C)CO)C[C@H]1C,3,x,0
C(=C\c1nccc2c1[nH]c1ccccc12)/c1ccccc1,x,-23,1
Cc1ccc(C(=O)c2coc3ccc(O)c(Cl)c23)cc1,2,0,x
Cc1ccc2oc(C(=O)N(Cc3ccncc3)CC3CCCO3)c(C)c2c1 (stereo not drawn),-1,18,0
C[C@H]1CN([C@@H](C)CO)C(=O)c2cc(NC(=O)C3CC3)ccc2O[C@H]1CN(C)C(=O)Nc1ccc2c(c1)OCO2,1,x,-1
C/C(=N\Nc1cc(N2CCOCC2)ncn1)c1ccc(O)cc1,0,0,28*
CC(C)(C)c1cc(Cl)c(O)c(NC(=S)NC(=O)c2cccnc2)c1,x,-11,10*
C/C(CC(=O)Nc1ccc([N+](=O)[O-])cc1)=N/NC(=O)C1C2CCCCC21 (stereo not drawn),-1,2,0
Cc1ccc(SCc2c(C(=O)N/N=C/c3ccc4c(c3)OCO4)nnn2-c2nonc2N)cc1,-1,1,-1
CCNC(=O)C[C@H]1CC[C@@H]2[C@@H](COc3ccc(NC(=O)c4cccc(OC)c4)cc3C(=O)N2C)O1,1,x,10*
SMILES,BioA inh,Yp Topo-I inh,TcdB GH inh
COc1ccc(S(=O)(=O)N(C)C[C@H]2Oc3ccc(NC(=O)c4ccncc4)cc3C(=O)N([C@@H](C)CO)C[C@@H]2C)cc1,0,x,2
CCOC(=O)C(=O)NNc1ccc(C)cc1,x,-2,x
Cc1ccccc1CN(C)CC(=O)Nc1ccccc1Oc1ccccc1,0,-1,1
C[C@@H]1CN([C@H](C)CO)C(=O)c2cc(C#CCN(C)C)cnc2O[C@H]1CN(C)C(=O)NC1CCCCC1,0,x,0
CC(C)NC(=O)N(C)C[C@H]1Oc2ccc(NC(=O)Cc3ccccc3)cc2CC(=O)N([C@H](C)CO)C[C@H]1C,-2,x,0
Cc1cc(C)cc(NC(=O)N2CCN(Cc3ccc4c(c3)OCO4)CC2)c1,x,-6,1
C[C@H](NC(=O)C[C@H]1C=C[C@H](NC(=O)C2CC2)[C@@H](CO)O1)c1ccccc1,-5,x,0
CC1CN=C(Nc2cccc(S(=O)(=O)N(C)C)c2)S1 (stereo not drawn),x,4,14*
N#Cc1ccc(C23CC4(C2)[C@H](CN(Cc2ccc(C(F)(F)F)cc2)[C@@H]4c2ccccc2)C3c2ccc(Cl)nc2)cc1 (stereo partly drawn),x,x,-1
O=c1[nH]c(-c2ccccc2)cs1,1,-2,0
COc1cc(/C=C/C(=O)OCC(=O)N(C)Cc2ccccc2)ccc1O,1,16,11*
Cc1ccc(S(=O)(=O)N(C)C[C@H]2Oc3ccc(NC(=O)CCN4CCOCC4)cc3CC(=O)N([C@H](C)CO)C[C@H]2C)cc1,-2,x,-1
COc1ccc(C)cc1N(CC(=O)Nc1ccc(S(=O)(=O)N2CCOCC2)cc1)S(C)(=O)=O,-1,17,0
COc1ccccc1NC(=O)N[C@H]1CC[C@@H](CCn2cc(-c3cccnc3)nn2)O[C@@H]1CO,14,x,-1

# Assay outcomes (PubChem)
